Screening data from PubChem BioAssay.
CCT chaperon mod = modulators of cytosolic chaperonin (CCT/TRiC) activity; purified chaperonin ATPase assay, HTRF ADP detection, 30 min; activity change, % (concentration not given with the values), hits read low; 0.3% of 360,000 active; AID 651819; in the data active means activity change below about -30%; further: on the % scale 0 is the no-effect control and ±100 the full control effect
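Nucleotide hydrolysis assay: TRiC at 20–40 nM final (set by batch activity) with 10 uM ATP, 30 min at 37 °C, in presence of 76 uM compound. Detection by competitive ADP HTRF, 30 min ambient.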
MmCpn inh = blocks the Methanococcus maripaludis chaperonin Mm-Cpn | purified Mm-Cpn ATPase, ADP Transcreener TR-FRET | Potency, µM (highest dose often 76.9 µM), for inactives: at the top dose activity, negative = inhibition, most hits filed as inhibitors | 0.031% of 330,000 active | AID 504842; active means well fitted inhibition curve with a large enough effect; inconclusive means small, poorly fitted or top-dose-only effect; further: potency means the concentration at half of the fitted maximal effect; on the % scale 0 is the no-effect control and ±100 the full control effect; nearly all actives have a fitted effect of over 80% in size
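Quantitative HTS used 25 nM Mm-CPN and 10 uM ATP in magnesium/KCl Tris buffer, pH 7.4, with 1 mM DTT. Hydrolysis ran 30 min at 37°C; ADP was read by HTRF.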
Rango dissoc inh = inhibitors of RanGTP-induced Rango-importin beta complex dissociation. O95149+P62826. Biochemical FRET Rango-importin beta, RanGTP-induced dissociation. Potency, µM (series often up to 46.1 µM), for inactives: top-dose activity change, negative = inhibition. 0.071% of 340,000 active. AID 540253; further: potency means the concentration at half of the fitted maximal effect; % of control where 0% means no effect; nearly all actives have a fitted effect of over 45% in size
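Rango FRET biosensor (snurportin-1 IBB flanked by N-terminal EYFP and C-terminal CFP10) at 0.1 uM, with 0.25 uM importin beta in PBS, 1mM DTT, 0.02% Tween-20, 0.1% BSA. 0.6 uM Ran, 2mM GTP and 0.2 uM RCC1 were then added for 45 min at room temperature. Inhibition read as loss of FRET rise.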
KCNH2 WT inh = inhibitors of human wildtype KCNH2 potassium channel; activity change, % at 1.84 µM; U2OS, BacMam KCNH2, thallium flux FluxOr; hits give low values; AID 720551; 0.37% of 340,000 active; Q12809;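 active means maximum activity change below -70%; inconclusive means maximum activity change between -70% and -50%; inactive means maximum activity change above -50%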; further: on the % scale 0 is the no-effect control and ±100 the full control effect
Target sequence (Q12809 whole entry, looked up): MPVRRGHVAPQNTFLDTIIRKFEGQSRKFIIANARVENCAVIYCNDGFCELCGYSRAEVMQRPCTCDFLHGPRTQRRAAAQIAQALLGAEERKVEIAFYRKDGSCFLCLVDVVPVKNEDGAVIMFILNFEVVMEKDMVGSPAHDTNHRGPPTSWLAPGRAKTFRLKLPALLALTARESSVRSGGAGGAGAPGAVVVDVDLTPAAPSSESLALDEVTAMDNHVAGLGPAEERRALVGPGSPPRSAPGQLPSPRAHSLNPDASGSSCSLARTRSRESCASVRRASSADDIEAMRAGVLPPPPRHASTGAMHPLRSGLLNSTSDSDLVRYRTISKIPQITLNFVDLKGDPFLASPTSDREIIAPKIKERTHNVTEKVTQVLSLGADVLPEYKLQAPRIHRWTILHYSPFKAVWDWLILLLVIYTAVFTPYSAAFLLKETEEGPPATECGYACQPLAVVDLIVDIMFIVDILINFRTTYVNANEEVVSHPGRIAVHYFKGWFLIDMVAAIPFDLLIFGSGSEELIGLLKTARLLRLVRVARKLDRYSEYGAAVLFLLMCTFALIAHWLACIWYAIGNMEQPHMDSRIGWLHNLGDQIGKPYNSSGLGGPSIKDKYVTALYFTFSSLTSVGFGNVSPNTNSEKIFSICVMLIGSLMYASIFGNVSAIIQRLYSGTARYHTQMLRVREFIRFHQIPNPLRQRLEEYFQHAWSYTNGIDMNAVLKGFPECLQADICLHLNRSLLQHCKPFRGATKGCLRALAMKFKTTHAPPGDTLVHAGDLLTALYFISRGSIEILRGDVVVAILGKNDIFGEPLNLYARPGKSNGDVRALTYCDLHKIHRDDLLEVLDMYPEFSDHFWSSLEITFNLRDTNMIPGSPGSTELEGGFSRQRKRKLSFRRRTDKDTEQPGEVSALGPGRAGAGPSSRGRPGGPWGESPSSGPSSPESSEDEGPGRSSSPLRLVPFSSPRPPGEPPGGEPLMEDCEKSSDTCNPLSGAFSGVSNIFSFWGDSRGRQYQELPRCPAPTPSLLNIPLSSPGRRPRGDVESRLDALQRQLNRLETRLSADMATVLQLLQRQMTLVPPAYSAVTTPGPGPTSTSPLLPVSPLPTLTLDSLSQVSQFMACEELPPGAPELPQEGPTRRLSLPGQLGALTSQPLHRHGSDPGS
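U2OS cells were transduced with wild-type KCNH2 virus (2.03 x 10^8 / mL) for 4 h at room temperature, then cultured overnight at 37 C. Thallium flux was read with FluxOr dye. Rate constants were normalized to DMSO controls.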
Rango-impB inh = Rango-importin beta binding inhibition; AID 540263; Potency, µM (series often up to 92.2 µM), for inactives: at the top dose inhibition of complex formation; 0.031% of 340,000 active; Rango CFP/YFP FRET sensor + importin beta, 45 min;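 further: potency means the concentration at half of the fitted maximal effect; 0% = DMSO wells and 100% = buffer wells lacking importin beta; nearly all actives have a fitted effect of over 15% in size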
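FRET biosensor (snurportin 1 IBB flanked by EYFP and cerulean), 50 nM, with compound 5 min, then 0.125 microM importin beta in PBS, 1 mM DTT, 0.02% Tween-20, 0.1% BSA. CFP/YFP ratio read after 45 min at room temperature; pre-read flags interference.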
KCNH2 3.1 inh = inhibitors of human KCNH2 3.1 potassium channel isoform | U2OS KCNH2 3.1, thallium flux FluxOr; hits give low values | activity change, % (tested at about 1.8 µM) | AID 720553 | 0.95% of 340,000 active;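 active means maximum activity change below -70%; inconclusive means maximum activity change from -70% to -50%; inactive means maximum activity change above -50%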;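 further: thallium influx rate constant from kinetic fluorescence after stimulation buffer; on the % scale 0 is the no-effect control and ±100 the full control effect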
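Measured as rate of thallium-driven FluxOr signal in transduced U2OS cells carrying the 3.1 channel, read kinetically for 2 min upon stimulation; values are rate constants scaled to DMSO control wells.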
Starred values were filed as active, the others as inactive; ? = inconclusive; nt = no result given; ! = a repeat was not active. Hits are enriched below; roughly 1.4% of the tested compounds scored in any of these assays. Unless noted, the call rests on the fitted dose curve.

SMILES	CCT chaperon mod	MmCpn inh	Rango dissoc inh	KCNH2 WT inh	Rango-impB inh	KCNH2 3.1 inh
CCCCC(=O)NC(c1ccccc1Cl)c1ccc2cccnc2c1O (centres undefined)	0	1%	-11%	-17	-2%	-97*
OC(CN1CC=C(/C=C/c2ccc(Br)cc2)CC1)c1ccccc1 (centres undefined)	-2	2%	-8%	14	-3%	-93*
COc1ccccc1Cc1c(C2CCCCC2)nc2c3ccccc3ccn12	-1	nt	nt	nt	nt	nt
Clc1ccc(CNC2CCN(Cc3ccccc3)CC2)cc1	1	1%	2%	16	0%	-26
CCOc1ccc(NC(=O)CSc2nnnn2C2CCCC2)cc1	-1	-4%	1%	-142*	0%	-199*
O=C(O)CCN1CC2([N+](=O)[O-])C=CC(=O)C([N+](=O)[O-])(C1)C2CC(=O)c1ccccc1 (centres undefined)	-1	0%	-9%	9	2%	9
Cc1cc(N2CCN(c3ccc([N+](=O)[O-])c4cccnc34)CC2)c2ccccc2n1	0	0%	-9%	-108*	-2%	-103*
COc1cc(Cn2c(=O)c3c(OC)c(C)cnc3n(C)c2=O)cc(OC)c1	-52*	-5%	-7%	0	5%	7
COC(=O)C(O)(NC(=O)c1ccncc1)C(F)(F)F (centres undefined)	-3	-1%	-22%	1	4%	4
CC1CCCCC1NC(=S)NC(=O)c1ccccc1Cl (centres undefined)	1	-1%	-12%	-6	1%	1
COc1cc2c(-c3ccc4cc[nH]c4c3)c(-c3ccc(C#N)cc3)oc(=O)c2cc1OC	-6	-6%	-15%	-5	?	-13
COc1cccc(C(=O)c2ncc(C(F)(F)F)cc2Cl)c1	-1	-2%	0%	-7	4%	-20
COc1ccc(NC(=O)CSc2nnc(C)n2Cc2ccccc2)cc1	-11	1%	10%	-17	0%	9
CCOC(=O)c1ccc(S(=O)(=O)N2CCN(C3CC(=O)N(c4ccc(OC)cc4)C3=O)CC2)cc1 (centres undefined)	-1	nt	-5%	1	1%	3
COC(=O)c1c(-c2ccc(OC)cc2)sc2ccccc12	nt	35µM*	nt	nt	nt	nt
O=C(COc1ccccc1)NCC1COc2ccccc2O1 (centres undefined)	-2	1%	22%	4	-1%	5
CCn1c(SCC(=O)NCc2ccc3c(c2)OCO3)nnc1-c1c[nH]c2ccccc12	2	-4%	14%	1	-3%	4
Cc1ccc(S(=O)(=O)NCC(=O)N(CC(=O)NCC2CCCO2)Cc2ccccc2Cl)cc1 (centres undefined)	-2	3%	-10%	-233*	0%	5
COc1nc(N2CCOCC2)nc(C)c1[N+](=O)[O-]	0	2%	-3%	-107*	0%	16
CN(Cc1ccco1)c1ncnc2ccc(-c3ccc4c(c3)OCCO4)cc12	nt	-13%	nt	nt	nt	nt
COCC(C)n1c(C)cc(C(=O)COC(=O)c2c(NC(C)=O)sc(C)c2C)c1C (centres undefined)	3	-4%	-13%	0	1%	0
O=C(c1ccccc1F)N1CCCC(C(=O)N2CCc3ccccc3C2)C1 (centres undefined)	0	1%	7%	2	-2%	-2
COc1ccc(CCNC(=O)C/C(C)=N/NC(=O)C2CCCCC2)cc1OC	-60*	1%	6%	2	-3%	-1
Cc1cc(C)c(CN2CCCC(CNC(=O)c3ccc(F)cc3)C2)c(-n2cccn2)c1 (centres undefined)	0	2%	6%	-85*	-5%	-111*
Cc1[nH]c(=O)[nH]c(=O)c1Cc1cccc2ccccc12	-37*	0%	30%	-2	2%	-6
SMILES	CCT chaperon mod	MmCpn inh	Rango dissoc inh	KCNH2 WT inh	Rango-impB inh	KCNH2 3.1 inh
Clc1ccc(C2=C3CCCCn4c(-c5ccccc5)c[n+](c43)C2)cc1	-1	-1%	-17%	-3	?	-8
Cc1cccc(CC(=O)N2CCC(n3nccc3NC(=O)C3CC3)CC2)c1	-56*	-2%	9%	9	3%	9
O=S(=O)(Cc1ccc(Cl)cc1)NCc1cccnc1	0	-1%	0%	-9	-3%	-78*
COc1ccc(-c2cc(C#N)nc(Cl)n2)cc1	0	-3%	17%	-6	1%	-80*
CCOC(=O)c1sc(NC(=S)NC(=O)c2ccc(OC)cc2)nc1C	-52*	-8%	11%	-6	4%	5
C=CCSc1nc2c(N)ncnc2n1C1OC(CO)C(O)C1O (centres undefined)	-1	nt	nt	1	nt	-1
CC1=Nc2ccc(Br)cc2C(c2ccccc2)N1CC(=O)NN (centres undefined)	-2	1%	15%	1	7%	2
CN(C(=O)COC(=O)c1c[nH]c2ccccc12)c1ccccc1	-1	nt	nt	-1	nt	5
CC(C)CCc1noc(CN(CC2CCC2)CC2CCCO2)n1 (centres undefined)	0	1%	-1%	-11	0%	-72*
COC(=O)Cn1ccc(-c2ccc(Cl)cc2)c(C#N)c1=O	1	2%	0%	-1	1%	-114*
Cc1cccc(NC(=O)CCSc2ccccc2)c1C	0	0%	-13%	30	1%	5
O=C(N/N=C\c1ccc(CN(Cc2ccc(Cl)cc2)S(=O)(=O)c2ccccc2)o1)C(=O)Nc1ccc(F)cc1	2	1%	-7%	-48	0%	-75*
CC(=O)Oc1ccc2c3c(c(=O)oc2c1)CCCC3	-2	-2%	21µM*	0	?	21
Cc1ccc(C)c(S(=O)(=O)N2CCN(C(C(=O)Nc3ccc(F)cc3)c3ccccc3)CC2)c1 (centres undefined)	-1	-1%	-17%	6	0%	-86*
O=C(N=C1SC2CS(=O)(=O)CC2N1c1ccc(Br)cc1)C1CCCO1 (centres undefined)	-16	-4%	0%	-2	-1%	9
COc1cccc(N2CCN(C(=O)c3oc4ccccc4c3NC(=O)Cc3ccc(OC)c(OC)c3)CC2)c1	2	-8%	5%	7	1%	-31
Cc1cc(C(=O)N/N=C/c2cc(Br)cc(Br)c2OC(=O)c2ccccc2)n[nH]1	nt	2%	nt	nt	nt	nt
